Results on 99 molecules are retold here after PubChem BioAssay AID488857 (Sanford-Burnham Center for Chemical Genomics, 2010).

The whole screen tested about 1,400 compounds, of which about 560 (40%) were called active.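 How the source made its calls: active means mean inhibition over duplicate tests at 10 µM above 50%; inactive means the rest.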 So high a share suggests a set chosen from earlier hits. This is one part of the list.

This experiment is described as follows: ASC/caspase-1 reporter retest in S. cerevisiae at one dose, specificity check for NALP1 project (AID 488857). As to conditions: S. cerevisiae ASC/Caspase-1, beta-galactosidase luminescence, 24 h; at 10 µM; active compounds read high.
In the case of `Cc1c(-c2nc(N)nc(Nc3ccccc3)n2)oc2ccccc12`, the inhibition was 45.6% (inactive). Next, `C=CCNCCOc1ccc(C(C)(C)c2ccccc2)cc1`: 56.8% (active). Then `Cc1c([N+](=O)[O-])c(C(=O)Nc2ccc3c(c2)OCCO3)nn1C`, with 24.6% (inactive).

For the molecule `CCCc1cc(C(=O)Nc2ccc(F)cc2F)no1`, the inhibition was 46.5% (inactive). As for `O=C1/C(=C/c2ccco2)Cc2ccccc21`, the inhibition was 48.4% (inactive). Turning to `COc1ccc(N2CCN(CC(=O)NC(=O)NCc3ccco3)CC2)cc1`, the inhibition is 33.3% (inactive). Next, `CCCCN(C)CCC(=O)Nc1ccc(Cl)cc1`: 39.2% (inactive); `Nc1nc(NCc2ccco2)nc(N2CCCCCC2)c1[N+](=O)[O-]`: 62.4% (active); `O=C(/C=C/c1ccccc1)/C=C/c1ccccc1`: 54.5% (active).

Take `CCC(=O)Nc1cccc(-c2nc3ccccc3o2)c1`: the inhibition was 78.7% (active). Next, `O=C(NC(Cc1c[nH]c2ccccc12)C(=O)O)/C(=C\c1ccc2c(c1)OCO2)NC(=O)c1ccccc1` (centres undefined): 28.8% (inactive); `Cn1c2ccccc2c(=O)c2c(=O)n(C3CCCCCC3)c(C3CCCCC3)nc21`: 53.2% (active); `O=C(O)CC(Cn1cnnn1)c1ccccc1` (centres undefined): 29.3% (inactive). Then `CCCOc1ccc(C(=O)c2nc3c(n2O)CCCCC3)cc1`, with 52% (active); and `COc1ccc(/C=C2\SC(N3CCc4ccccc4C3)=NC2=O)cc1`, with 76.5% (active); and `O=[N+]([O-])c1ccc(OCC(O)CN2CCN(c3ccccc3F)CC2)cc1` (centres undefined), with 51.8% (active).

Take `O=C(CCCN1C(=O)c2ccccc2C1=O)Oc1ccc(Cl)cc1`: the inhibition is 31.9% (inactive). With `CCOC(=O)N1CCN(c2ccc(Cl)c(Cl)c2)CC1`, the inhibition is 68.9% (active). Then `COc1cc2ccccc2c2c1CCCC2=O`, with 30% (inactive).

`COc1ccc(C(C)C)cc1S(=O)(=O)n1cnc(C)c1`: the inhibition was 42.7% (inactive). With `O=C(Nc1nc(-c2ccncc2)cs1)c1ccc(S(=O)(=O)N2CCOCC2)cc1`, the inhibition is 39.9% (inactive). With `COc1ccccc1N1C(=O)C2CCC(c3ccccc3)CC2C1=O` (centres undefined), the inhibition was 27.9% (inactive). `COC1=C(Nc2ccc(O)cc2)C(=O)c2ccccc2C1=O`: the inhibition was 40.2% (inactive). Next, `N#Cc1ccc(Oc2nc(Nc3ccc(F)cc3)nc(N3CCCC3)n2)cc1`: 37.5% (inactive). Then `CN(C)c1ccc(N=C/C=C2/N(C)c3ccccc3C2(C)C)cc1`, with 56.5% (active); and `Cc1cccc(C)c1OCCNC(=O)CCC(=O)c1ccccc1`, with 31.6% (inactive); and `COc1ccc(OC)c(S(=O)(=O)Nc2ccc(O)c3ccccc23)c1`, with 28.8% (inactive). Then `CCn1nc(C)cc1Nc1ccccc1`, with 32.9% (inactive); and `Cc1cc(N2CCOCC2)n2ncc(-c3ccccc3)c2n1`, with 71.5% (active); and `CN(C)S(=O)(=O)c1ccc(N2CCCC2)c(C(=O)Nc2nc3ccccc3s2)c1`, with 42.1% (inactive). With `O=S(=O)(Nc1cc(Sc2cccc3cccnc23)c(O)c2ccccc12)c1ccc(F)cc1`, the inhibition was 90.7% (active). As for `Cc1cc(C)cc(N2C(=O)CC(Sc3ncn[nH]3)C2=O)c1` (centres undefined), the inhibition is 63.5% (active). Regarding `Cc1cc(N/N=C/c2ccc(Cl)cc2)nc(NCc2ccccc2)n1`, the inhibition was 78.7% (active).

For the molecule `Cc1ccc(C(=O)c2c(NC(=O)c3ccncc3)sc3c2CCCC3)cc1`, the inhibition is 58.1% (active). Turning to `Nc1nc2ccc(Oc3ccccc3)cc2s1`, the inhibition is 96.2% (active). As for `Cc1sc(NC(=O)c2ccco2)nc1-c1ccccc1`, the inhibition is 79% (active). Next, `CCCN1CCN(CCCNC(=O)CCNC(=O)Cn2ccc3ccccc3c2=O)CC1`: 35.4% (inactive); `O=C(CCN1C(=O)c2ccccc2C1=O)N1CCN(C2c3ccccc3-c3ccccc32)CC1`: 18.1% (inactive); `COc1ccc(N2C(=O)C3[C@@H](C2=O)C2(Cl)C(Cl)=C(Cl)C3(Cl)C2(OC)OC)cc1` (some centres undefined): 50.2% (active). Then `O=C(NC1=NCCS1)c1ccc(Cl)s1`, with 53% (active); and `COC(=O)c1ccc(/C=C(\C#N)C(=O)NC(C)c2ccccc2)cc1` (centres undefined), with 43.5% (inactive). Next, `Cc1ccc2nc(Cl)c(C3CC(c4cccs4)=NN3C(=O)CCCC(=O)O)cc2c1` (centres undefined): 30.2% (inactive).

Turning to `O=S(=O)(Cc1cc(Sc2ccccc2)nc(-c2ccccc2)n1)c1ccccc1`, the inhibition was 33.7% (inactive). Then `CCCOc1ccc(C(=O)C(CN2CCCC2)c2ccccc2)cc1` (centres undefined), with 48.7% (inactive); and `COc1cc(C2Nc3ccccc3C(=O)N2c2ccccc2)ccc1O` (centres undefined), with 15.1% (inactive). Then `c1ccc(-c2c[nH]c3[n+]2CCCCC3)cc1`, with 52.4% (active); and `CC(/C=N/NC(=O)CSc1ccccn1)=C\c1ccc(C(C)C)cc1`, with 39% (inactive); and `Cc1ccc(C(=O)c2no[n+]([O-])c2C(=O)c2ccc(C)cc2)cc1`, with 77.2% (active). Turning to `CCC(C)NCCOc1cccc(Br)c1` (centres undefined), the inhibition was 39.6% (inactive). For the molecule `CCCCNCCOCCOc1ccc(Cl)cc1Br`, the inhibition was 49% (inactive). Then `O=C(Nc1ccon1)c1cc2ccccc2oc1=O`, with 30.9% (inactive); and `Cc1cccc(NCc2nc3ccccc3n2C)c1`, with 74% (active). In the case of `Clc1ccc2oc3c(Cl)ncnc3c2c1`, the inhibition was 29.9% (inactive).

Turning to `O=C1c2cccc(O)c2C(=O)c2c(O)cccc21`, the inhibition is 59.5% (active). Then `O=[N+]([O-])c1ccc(-n2nnnc2-c2ccccc2)cc1`, with 19.9% (inactive); and `CN(C)c1ccc(N2C(=O)CC(Sc3ccccc3C(=O)O)C2=O)cc1` (centres undefined), with 59.8% (active). Turning to `O=C(Cc1ccc(-n2c(=O)[nH]c3ccccc3c2=O)cc1)N1CCN(c2ccccc2)CC1`, the inhibition is 17.4% (inactive).

`CC(=O)C1=C(O)C(=O)N(CCC(=O)O)C1c1ccc(Cl)cc1Cl` (centres undefined): the inhibition is 35.7% (inactive). Next, `Clc1ccc2c(N/N=C/c3ccc(Br)cc3)ccnc2c1`: 55.6% (active). Next, `CS(=O)(=O)N(Cc1ccccc1)c1ccc(C(=O)Nc2cccnc2)cc1`: 36% (inactive); `Cc1ccsc1/C=N/NC(=O)c1ccco1`: 48.5% (inactive); `CC(C)C(NC(=O)CN1C(=O)c2ccccc2S1(=O)=O)C(C)C`: 33.5% (inactive). Then `Clc1ccc(OCCN2CCCCC2)cc1Cl`, with 57.7% (active); and `CCOC(=O)c1c(C)n(C)c2ccc(OC)c(NC(=O)CN3CCN(C4CCCCC4)CC3)c12`, with 21.6% (inactive); and `Cc1cccc(C)c1NC(=O)C(Cl)C(=O)c1ccccc1` (centres undefined), with 2.6% (inactive). `COc1ccc(C(=O)/C=C/Nc2ccc([N+](=O)[O-])cc2C)c(OC)c1`: the inhibition is 28.5% (inactive). For the molecule `O=C(Cc1noc2ccccc12)Nc1ccc(Cl)cc1`, the inhibition is 61.3% (active).

In the case of `CCCN(CCC)C(=O)Cn1c(=O)n(CCCCC(=O)NCc2ccco2)c(=O)c2ccccc21`, the inhibition is 49% (inactive). Consider `COc1ccc(NC(=S)SC)cc1OC`, for which the inhibition is 60.2% (active). `O=C(N/N=C/c1ccc2c(c1)OCO2)c1cccs1`: the inhibition is 68.9% (active). Next, `C=C(C)C1CC=C(C)/C(=N/NC(=O)c2ccoc2C)C1` (centres undefined): 36.6% (inactive); `NS(=O)(=O)c1ccc(NC(=O)COC(=O)c2cn(-c3ccccc3)nc2-c2ccc(F)cc2)cc1`: 33.1% (inactive). Then `COn1c2c(c3c4nonc4ccc31)CCCC2`, with 31.4% (inactive).

As for `COCCNC(=O)c1ccc(C)c(S(=O)(=O)Nc2ccc(C)cc2)c1`, the inhibition is 27.9% (inactive). Regarding `CN1C/C(=C/c2ccncc2)C(=O)/C(=C/c2ccncc2)C1`, the inhibition is 26.9% (inactive). Next, `CC1CCN(c2nc(NCc3ccco3)nc(N)c2[N+](=O)[O-])CC1`: 73% (active); `Cc1ccc(Nc2nc(N)c([N+](=O)[O-])c(NCc3ccco3)n2)cc1C`: 60.8% (active). On to `CC1CCN(C(=O)/C=C/c2ccc(C(C)(C)C)cc2)CC1`, for which the inhibition was 63.4% (active).

Consider `CCc1cccc2c(C(=O)CSc3nncn3-c3ccc(OC)cc3)c[nH]c12`, for which the inhibition was 38.1% (inactive). Consider `CN(C)/C=N/n1cnc2ccccc2c1=O`, for which the inhibition was 32% (inactive). Next, `Cn1nc(-c2ccccc2)c(-c2nc(-c3ccc(Cl)cc3)no2)c1Cl`: 33.6% (inactive); `C#CCN(C)CCCOc1ccc(Cl)cc1Cl`: 54% (active). In the case of `CCCCOC(=O)Oc1ccc2c(=O)c(Oc3cc(C)cc(C)c3)coc2c1`, the inhibition is 54.9% (active).

Take `O=C(Nc1ccc(Cl)c(Cl)c1)c1ccncc1`: the inhibition is 44.9% (inactive). Take `OC(COc1ccc2c(c1)CCC2)CN1CCN(c2ccccc2F)CC1` (centres undefined): the inhibition is 78% (active). Next, `CC(C)C(C(=O)O)N1C(=O)/C(=C/c2cccn2C)SC1=S` (centres undefined): 56.4% (active); `O=C(c1ccc(S(=O)(=O)c2ccccc2)cc1)N1CCCCCC1`: 31.9% (inactive). For the molecule `CN(C)Cc1ccccc1Sc1ccccc1Br`, the inhibition was 49% (inactive).

Turning to `Cc1ccc(C(=O)NCCSCc2ccccc2)cc1[N+](=O)[O-]`, the inhibition is 52.2% (active). Next, `Cn1cnc([N+](=O)[O-])c1S(=O)(=O)c1ccc(Cl)cc1`: 13.2% (inactive); `CCN1CCN(C(=S)Nc2ccc(Cl)c(Cl)c2)CC1`: 22.7% (inactive). Then `CCOC(=O)C(=CNNc1ccsc1C(=O)OC)C(=O)OCC`, with 41% (inactive); and `CCOc1ccccc1C(=O)OCC(=O)Nc1ccc(N2CCCCC2)cc1`, with 67.3% (active). Next, `COc1ccccc1C(=O)Nc1nc2nc(-c3ccccc3)cc(=O)n2[nH]1`: 15.4% (inactive); `CC1(C)CC(=O)c2cc(C(=O)O)c(=O)n(-c3ccccc3)c2C1`: 37.4% (inactive); `CCn1ncc(C(=O)Nc2cccc(Cl)c2)c1C`: 54.3% (active). For the molecule `COc1ccccc1N1CCN(CCCCCCOc2ccc(F)cc2)CC1`, the inhibition is 49.6% (inactive). For `COc1ccc(C2=NN3C(=O)c4c(ccc(OC)c4OC)C3C2)cc1` (centres undefined), the inhibition was 50.4% (active). Next, `COc1cc(/C=C2\SC(=Nc3ccc(F)cc3)N(c3ccc(F)cc3)C2=O)ccc1OCC(=O)O`: 31.9% (inactive).
